This is an account of results in paper PMC7862700, “An all-to-all approach to the identification of sequence-specific readers for epigenetic DNA modifications on cytosine”.

Common to all, as to test: DAPPL (digital affinity profiling via proximity ligation, sequencing); 10 mM Tris-HCl pH 7.5, 50 mM NaCl, 1 mM DTT, 4% glycerol, room temperature, 30 min; GST-TFs on glutathione beads, 16-mer random dsDNA library, 0.1% formaldehyde crosslink after washing; high values mean tight binding
One assay has as its target T1, FEV (Homo sapiens, UniProt Q99581 1-238).
T1 sequence: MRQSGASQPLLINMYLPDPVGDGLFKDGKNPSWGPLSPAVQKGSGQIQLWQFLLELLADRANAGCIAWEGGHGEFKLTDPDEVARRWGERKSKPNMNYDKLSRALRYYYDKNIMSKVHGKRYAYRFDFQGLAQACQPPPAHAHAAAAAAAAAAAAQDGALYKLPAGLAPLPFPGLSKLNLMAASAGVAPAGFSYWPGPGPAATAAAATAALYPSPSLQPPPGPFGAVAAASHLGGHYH
The conditions noted are these: protein: recombinant; tags: N-terminal GST; dsDNA, one strand shown. Put shortly:
(§1)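 In yeast, human transcription factors were expressed with a GST fusion, then pulled down on glutathione beads and given DNA barcodes. Pooled with a tag-only sample, they were exposed to 200 nmole of a 16-mer random double-stranded DNA library (Tris/NaCl/DTT/glycerol buffer, room temperature, 30 min), washed, crosslinked with 0.1% formaldehyde, proximity-ligated using BsaI/T4 ligase for 1 h at 37 °C, PCR-amplified and read on an Illumina NextSeq500. Each hexamer's frequency of reads for a factor, divided by the matching frequency for the tag-only sample, gives the binding signal.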

Another assay concerns the target ETV5 (Homo sapiens, UniProt P41161 1-510). The conditions noted are these: protein: recombinant; tags: N-terminal GST; dsDNA, one strand shown. Put shortly:
as §1

The target of the next assay is HSF1 (Homo sapiens, UniProt Q00613 1-529). The conditions noted are these: protein: recombinant; tags: N-terminal GST; chain copies: 3; dsDNA, one strand shown. Put shortly:
as §1

In a further assay the target is T2, SPIC (Homo sapiens, UniProt Q8N5J4 1-248).
T2 sequence: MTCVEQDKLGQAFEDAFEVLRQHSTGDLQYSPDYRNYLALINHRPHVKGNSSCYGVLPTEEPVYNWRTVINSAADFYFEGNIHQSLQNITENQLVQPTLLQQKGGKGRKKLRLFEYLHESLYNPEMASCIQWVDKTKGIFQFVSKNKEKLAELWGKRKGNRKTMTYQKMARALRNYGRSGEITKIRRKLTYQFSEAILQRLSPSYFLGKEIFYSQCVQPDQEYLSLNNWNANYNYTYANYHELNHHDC
The note with it: protein: recombinant; tags: N-terminal GST; dsDNA, one strand shown. Put shortly: as §1

Another assay concerns the target ELF4 (Homo sapiens, UniProt Q99607 1-663). The conditions noted are these: protein: recombinant; tags: N-terminal GST; dsDNA, one strand shown. Put shortly:
as §1

For the next assay, the target named is T3, ELK4 (Homo sapiens, UniProt P28324-2 1-405).
T3 sequence: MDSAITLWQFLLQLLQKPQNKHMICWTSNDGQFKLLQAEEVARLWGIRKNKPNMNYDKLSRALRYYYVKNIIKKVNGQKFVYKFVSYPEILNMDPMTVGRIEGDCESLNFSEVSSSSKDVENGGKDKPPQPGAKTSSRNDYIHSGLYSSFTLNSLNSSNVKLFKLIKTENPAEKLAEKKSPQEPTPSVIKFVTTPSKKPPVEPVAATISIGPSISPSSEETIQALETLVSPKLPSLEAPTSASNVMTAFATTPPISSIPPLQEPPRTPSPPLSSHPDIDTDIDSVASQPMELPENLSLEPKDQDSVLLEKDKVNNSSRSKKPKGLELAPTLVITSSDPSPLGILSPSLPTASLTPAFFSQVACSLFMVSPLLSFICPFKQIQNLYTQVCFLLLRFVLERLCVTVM
The note with it: protein: recombinant; tags: N-terminal GST; dsDNA, one strand shown. Put shortly:
as §1

A further assay has as its target T4, ETV2 (Homo sapiens, UniProt O00321 1-342).
T4 sequence: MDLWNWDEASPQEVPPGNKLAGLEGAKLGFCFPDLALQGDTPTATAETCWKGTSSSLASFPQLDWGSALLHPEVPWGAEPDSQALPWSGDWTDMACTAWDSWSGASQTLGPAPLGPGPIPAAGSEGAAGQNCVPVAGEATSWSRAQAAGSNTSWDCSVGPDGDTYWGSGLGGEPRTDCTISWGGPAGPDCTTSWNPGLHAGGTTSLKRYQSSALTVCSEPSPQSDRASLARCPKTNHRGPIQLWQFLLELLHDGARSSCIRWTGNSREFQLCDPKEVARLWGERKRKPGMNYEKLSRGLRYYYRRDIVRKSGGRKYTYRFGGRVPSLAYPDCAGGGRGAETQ
The conditions noted are these: protein: recombinant; tags: N-terminal GST; dsDNA, one strand shown. Put shortly:
as §1

Another assay addresses T5, ELF3 (Homo sapiens, UniProt P78545 1-371).
T5 sequence: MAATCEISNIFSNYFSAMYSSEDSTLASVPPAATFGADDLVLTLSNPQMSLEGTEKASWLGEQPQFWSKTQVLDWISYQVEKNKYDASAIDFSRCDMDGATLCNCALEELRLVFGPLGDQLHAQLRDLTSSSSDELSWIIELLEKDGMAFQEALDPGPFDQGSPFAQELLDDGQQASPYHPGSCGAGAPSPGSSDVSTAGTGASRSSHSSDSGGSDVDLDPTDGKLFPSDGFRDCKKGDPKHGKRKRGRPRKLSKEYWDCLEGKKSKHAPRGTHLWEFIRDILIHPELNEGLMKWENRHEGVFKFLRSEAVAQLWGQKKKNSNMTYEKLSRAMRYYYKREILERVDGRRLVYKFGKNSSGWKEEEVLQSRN
The note with it: protein: recombinant; tags: N-terminal GST; dsDNA, one strand shown. Put shortly:
as §1

A further assay deals with CRX (Homo sapiens, UniProt O43186 1-299). The note with it: protein: recombinant; tags: N-terminal GST; dsDNA, one strand shown. Put shortly: as §1
A further assay concerns the target ETV1 (Homo sapiens, UniProt P50549 1-477). The conditions noted are these: protein: recombinant; tags: N-terminal GST; dsDNA, one strand shown. Put shortly:
as §1

Another assay deals with T6, ERF (Homo sapiens, UniProt P50548 1-548).
T6 sequence: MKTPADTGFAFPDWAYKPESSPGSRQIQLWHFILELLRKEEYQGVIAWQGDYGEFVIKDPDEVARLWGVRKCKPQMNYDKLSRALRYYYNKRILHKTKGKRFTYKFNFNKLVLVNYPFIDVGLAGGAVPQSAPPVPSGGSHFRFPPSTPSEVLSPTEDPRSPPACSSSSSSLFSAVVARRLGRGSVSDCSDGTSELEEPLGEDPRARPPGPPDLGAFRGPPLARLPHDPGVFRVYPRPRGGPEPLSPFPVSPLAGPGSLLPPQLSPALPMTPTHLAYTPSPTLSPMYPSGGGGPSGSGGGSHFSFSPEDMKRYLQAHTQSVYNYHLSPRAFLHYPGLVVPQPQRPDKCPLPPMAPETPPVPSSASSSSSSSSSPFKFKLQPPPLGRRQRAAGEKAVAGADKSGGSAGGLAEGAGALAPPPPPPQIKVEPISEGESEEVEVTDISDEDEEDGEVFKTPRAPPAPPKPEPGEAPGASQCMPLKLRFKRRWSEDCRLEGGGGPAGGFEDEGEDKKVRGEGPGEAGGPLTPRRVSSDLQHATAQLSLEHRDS
The conditions noted are these: protein: recombinant; tags: N-terminal GST; dsDNA, one strand shown. Put shortly: as §1

The target of another assay is T7, ETV3L (Homo sapiens, UniProt Q6ZN32 1-361).
T7 sequence: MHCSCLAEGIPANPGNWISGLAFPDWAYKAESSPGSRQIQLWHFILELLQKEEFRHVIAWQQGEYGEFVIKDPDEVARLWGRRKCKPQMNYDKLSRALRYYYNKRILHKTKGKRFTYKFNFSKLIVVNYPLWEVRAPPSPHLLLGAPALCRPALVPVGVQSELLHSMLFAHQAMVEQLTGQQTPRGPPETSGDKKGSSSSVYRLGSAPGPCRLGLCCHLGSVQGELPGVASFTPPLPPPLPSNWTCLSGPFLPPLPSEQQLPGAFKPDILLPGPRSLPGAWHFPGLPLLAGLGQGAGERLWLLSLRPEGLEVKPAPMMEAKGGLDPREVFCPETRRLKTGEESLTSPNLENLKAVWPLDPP
The note with it: protein: recombinant; tags: N-terminal GST; dsDNA, one strand shown. Put shortly: as §1

The target in another assay is T8, ETS2 (Homo sapiens, UniProt P15036 1-469).
T8 sequence: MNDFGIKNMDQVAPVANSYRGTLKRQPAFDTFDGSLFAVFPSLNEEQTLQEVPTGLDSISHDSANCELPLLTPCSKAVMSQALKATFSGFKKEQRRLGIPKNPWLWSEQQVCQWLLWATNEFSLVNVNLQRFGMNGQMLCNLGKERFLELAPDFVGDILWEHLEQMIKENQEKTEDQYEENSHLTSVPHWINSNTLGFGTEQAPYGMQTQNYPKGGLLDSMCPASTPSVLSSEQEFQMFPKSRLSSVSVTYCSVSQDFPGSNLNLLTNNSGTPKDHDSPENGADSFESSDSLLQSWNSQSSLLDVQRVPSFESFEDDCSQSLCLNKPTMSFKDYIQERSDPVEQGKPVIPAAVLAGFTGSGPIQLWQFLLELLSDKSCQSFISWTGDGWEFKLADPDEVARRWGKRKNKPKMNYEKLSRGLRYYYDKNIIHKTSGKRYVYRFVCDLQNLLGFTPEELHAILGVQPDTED
The conditions noted are these: protein: recombinant; tags: N-terminal GST; dsDNA, one strand shown. Put shortly:
as §1

Another assay addresses T9, SPDEF (Homo sapiens, UniProt O95238 1-335).
T9 sequence: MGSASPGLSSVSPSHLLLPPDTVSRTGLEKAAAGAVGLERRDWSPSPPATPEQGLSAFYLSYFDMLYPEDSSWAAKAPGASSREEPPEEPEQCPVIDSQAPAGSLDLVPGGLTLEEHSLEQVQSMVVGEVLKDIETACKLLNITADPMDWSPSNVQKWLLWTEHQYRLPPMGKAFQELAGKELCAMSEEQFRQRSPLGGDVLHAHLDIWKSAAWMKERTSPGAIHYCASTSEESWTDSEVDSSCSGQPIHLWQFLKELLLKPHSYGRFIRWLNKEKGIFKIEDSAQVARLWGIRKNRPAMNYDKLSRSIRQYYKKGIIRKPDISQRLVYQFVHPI
The conditions noted are these: protein: recombinant; tags: N-terminal GST; dsDNA, one strand shown. Put shortly:
as §1

For a further assay, the target named is T10, ETV7 (Homo sapiens, UniProt Q9Y603 1-341).
T10 sequence: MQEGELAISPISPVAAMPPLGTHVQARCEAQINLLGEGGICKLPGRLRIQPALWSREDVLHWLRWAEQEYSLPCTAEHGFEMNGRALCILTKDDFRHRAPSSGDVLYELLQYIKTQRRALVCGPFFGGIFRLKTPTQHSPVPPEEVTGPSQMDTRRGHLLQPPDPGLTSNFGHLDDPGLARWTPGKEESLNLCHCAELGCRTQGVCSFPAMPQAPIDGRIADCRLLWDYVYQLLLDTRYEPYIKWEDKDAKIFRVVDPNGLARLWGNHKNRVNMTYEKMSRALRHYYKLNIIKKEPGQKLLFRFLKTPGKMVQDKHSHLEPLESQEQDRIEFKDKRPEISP
The conditions noted are these: protein: recombinant; tags: N-terminal GST; dsDNA, one strand shown. Put shortly: as §1

The next assay has as its target T11, ELF5 (Homo sapiens, UniProt Q9UKW6-2 1-255).
T11 sequence: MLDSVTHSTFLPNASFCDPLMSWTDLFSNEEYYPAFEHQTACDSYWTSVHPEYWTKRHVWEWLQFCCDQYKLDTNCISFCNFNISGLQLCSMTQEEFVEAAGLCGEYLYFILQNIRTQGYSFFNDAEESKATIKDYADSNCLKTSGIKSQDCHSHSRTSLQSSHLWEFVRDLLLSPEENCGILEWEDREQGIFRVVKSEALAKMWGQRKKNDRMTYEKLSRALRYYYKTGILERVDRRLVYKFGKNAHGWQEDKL
The conditions noted are these: protein: recombinant; tags: N-terminal GST; dsDNA, one strand shown. Put shortly: as §1

In another assay the target is T12, ETV3 (Homo sapiens, UniProt P41162-2 1-143).
T12 sequence: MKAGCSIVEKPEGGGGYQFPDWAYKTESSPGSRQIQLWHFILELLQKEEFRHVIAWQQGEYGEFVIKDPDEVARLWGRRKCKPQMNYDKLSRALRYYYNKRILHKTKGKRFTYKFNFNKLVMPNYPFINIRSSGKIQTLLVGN
The conditions noted are these: protein: recombinant; tags: N-terminal GST; dsDNA, one strand shown. Put shortly: as §1

For another assay, the target named is ETV6 (Homo sapiens, UniProt P41212 1-452). The note with it: protein: recombinant; tags: N-terminal GST; dsDNA, one strand shown. Put shortly:
as §1

Chain of ETV1 (P50549 whole entry): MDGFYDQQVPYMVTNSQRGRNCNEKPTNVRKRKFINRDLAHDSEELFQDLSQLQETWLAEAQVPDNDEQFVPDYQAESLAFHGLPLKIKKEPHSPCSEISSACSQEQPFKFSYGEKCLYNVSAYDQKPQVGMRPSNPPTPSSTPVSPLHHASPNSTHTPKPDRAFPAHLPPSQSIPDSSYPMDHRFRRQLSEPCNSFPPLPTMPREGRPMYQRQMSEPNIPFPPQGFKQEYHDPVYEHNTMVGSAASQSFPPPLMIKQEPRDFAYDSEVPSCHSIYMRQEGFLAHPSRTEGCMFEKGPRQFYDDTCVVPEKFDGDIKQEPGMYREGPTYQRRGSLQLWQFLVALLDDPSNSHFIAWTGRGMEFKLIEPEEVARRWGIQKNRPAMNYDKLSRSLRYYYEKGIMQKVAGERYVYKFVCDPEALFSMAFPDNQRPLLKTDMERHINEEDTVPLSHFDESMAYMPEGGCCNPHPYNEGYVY
Chain of ETV6 (P41212 whole entry): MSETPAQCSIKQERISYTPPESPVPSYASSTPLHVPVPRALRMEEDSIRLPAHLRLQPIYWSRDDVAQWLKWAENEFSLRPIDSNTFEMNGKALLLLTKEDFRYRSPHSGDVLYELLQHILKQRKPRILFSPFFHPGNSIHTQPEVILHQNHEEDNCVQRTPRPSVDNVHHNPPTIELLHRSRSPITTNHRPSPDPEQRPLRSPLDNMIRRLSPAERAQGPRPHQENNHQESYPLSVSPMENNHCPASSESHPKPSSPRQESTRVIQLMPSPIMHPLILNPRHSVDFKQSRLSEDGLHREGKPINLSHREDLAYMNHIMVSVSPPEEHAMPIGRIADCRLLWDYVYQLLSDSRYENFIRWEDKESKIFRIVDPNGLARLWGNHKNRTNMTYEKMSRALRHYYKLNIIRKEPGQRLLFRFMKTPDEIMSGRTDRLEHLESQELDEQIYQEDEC
Chain of ELF4 (Q99607 whole entry): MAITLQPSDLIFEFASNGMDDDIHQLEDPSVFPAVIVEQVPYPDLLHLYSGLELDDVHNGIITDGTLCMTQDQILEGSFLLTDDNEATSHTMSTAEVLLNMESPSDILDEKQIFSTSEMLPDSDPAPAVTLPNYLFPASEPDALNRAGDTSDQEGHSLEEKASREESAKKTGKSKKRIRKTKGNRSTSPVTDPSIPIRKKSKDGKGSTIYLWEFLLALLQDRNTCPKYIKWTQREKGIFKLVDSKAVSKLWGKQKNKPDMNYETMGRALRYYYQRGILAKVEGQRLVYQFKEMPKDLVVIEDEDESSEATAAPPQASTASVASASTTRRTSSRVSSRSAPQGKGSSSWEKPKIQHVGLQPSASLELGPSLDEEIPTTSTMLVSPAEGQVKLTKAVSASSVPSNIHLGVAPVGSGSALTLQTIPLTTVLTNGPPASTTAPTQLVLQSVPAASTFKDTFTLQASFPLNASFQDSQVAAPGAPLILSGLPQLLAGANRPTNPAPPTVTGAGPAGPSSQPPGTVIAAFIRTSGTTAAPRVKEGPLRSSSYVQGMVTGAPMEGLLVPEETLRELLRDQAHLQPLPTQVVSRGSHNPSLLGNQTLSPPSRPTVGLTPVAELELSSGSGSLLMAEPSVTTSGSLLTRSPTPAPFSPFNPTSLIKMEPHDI
Chain of ETV5 (P41161 whole entry): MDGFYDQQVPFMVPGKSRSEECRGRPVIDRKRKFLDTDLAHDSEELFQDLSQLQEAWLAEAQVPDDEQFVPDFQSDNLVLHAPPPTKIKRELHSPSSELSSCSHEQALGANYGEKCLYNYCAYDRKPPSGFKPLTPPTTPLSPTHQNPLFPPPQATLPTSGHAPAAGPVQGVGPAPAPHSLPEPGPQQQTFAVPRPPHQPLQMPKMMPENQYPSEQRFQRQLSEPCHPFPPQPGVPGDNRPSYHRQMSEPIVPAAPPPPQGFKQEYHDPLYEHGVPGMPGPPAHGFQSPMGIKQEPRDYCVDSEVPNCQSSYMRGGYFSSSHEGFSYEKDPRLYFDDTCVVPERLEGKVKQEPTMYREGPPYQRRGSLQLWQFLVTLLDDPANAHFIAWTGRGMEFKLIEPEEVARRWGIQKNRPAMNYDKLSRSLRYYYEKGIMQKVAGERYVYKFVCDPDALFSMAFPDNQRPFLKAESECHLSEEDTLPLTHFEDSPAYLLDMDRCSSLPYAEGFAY
Chain of HSF1 (Q00613 whole entry): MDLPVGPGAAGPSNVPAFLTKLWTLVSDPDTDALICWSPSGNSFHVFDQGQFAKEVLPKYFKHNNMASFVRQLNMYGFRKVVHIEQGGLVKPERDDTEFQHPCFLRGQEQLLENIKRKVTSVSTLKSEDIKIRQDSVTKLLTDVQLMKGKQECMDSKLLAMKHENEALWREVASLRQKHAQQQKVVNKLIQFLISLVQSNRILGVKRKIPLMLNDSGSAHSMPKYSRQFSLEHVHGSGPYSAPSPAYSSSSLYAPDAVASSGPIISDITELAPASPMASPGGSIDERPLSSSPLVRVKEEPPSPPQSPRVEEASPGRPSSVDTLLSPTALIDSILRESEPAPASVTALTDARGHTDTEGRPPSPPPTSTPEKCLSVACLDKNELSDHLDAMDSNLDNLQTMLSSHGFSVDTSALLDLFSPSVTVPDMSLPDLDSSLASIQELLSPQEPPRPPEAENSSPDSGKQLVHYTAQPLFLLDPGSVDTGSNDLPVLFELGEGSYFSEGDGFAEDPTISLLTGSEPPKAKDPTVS
Chain of CRX (O43186 whole entry): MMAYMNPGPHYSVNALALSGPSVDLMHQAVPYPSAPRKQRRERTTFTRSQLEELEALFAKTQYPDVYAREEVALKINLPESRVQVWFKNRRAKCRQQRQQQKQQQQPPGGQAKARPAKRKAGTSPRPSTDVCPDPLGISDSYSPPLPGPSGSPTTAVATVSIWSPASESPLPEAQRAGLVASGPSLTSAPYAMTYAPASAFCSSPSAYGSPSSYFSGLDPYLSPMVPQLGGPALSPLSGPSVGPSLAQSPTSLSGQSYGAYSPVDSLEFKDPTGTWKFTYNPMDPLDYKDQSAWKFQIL

Regarding AACTCG, the binding signal with FEV was 1.32 fold enrichment (6-mer frequency, TF over GST control); in the assay with ETV5 it was 1.29 fold enrichment (6-mer frequency, TF over GST control); with HSF1, 1.4 fold enrichment (6-mer frequency, TF over GST control); with SPIC it was 1.58 fold enrichment (6-mer frequency, TF over GST control); with ELF4 it was 1.37 fold enrichment (6-mer frequency, TF over GST control); in the assay with ELK4, 1.29 fold enrichment (6-mer frequency, TF over GST control). Also, the binding signal in the assay with ETV2 was 1.37 fold enrichment (6-mer frequency, TF over GST control); with ELF3, 1.29 fold enrichment (6-mer frequency, TF over GST control); in the assay with CRX it was 1.3 fold enrichment (6-mer frequency, TF over GST control); with ETV1, 1.3 fold enrichment (6-mer frequency, TF over GST control); in the assay with ERF, 1.44 fold enrichment (6-mer frequency, TF over GST control); in the assay with ETV3L it was 1.43 fold enrichment (6-mer frequency, TF over GST control). Besides, the binding signal is 1.31 fold enrichment (6-mer frequency, TF over GST control) in the assay with ETS2; 1.31 fold enrichment (6-mer frequency, TF over GST control) with SPDEF; 1.33 fold enrichment (6-mer frequency, TF over GST control) with ETV7; 1.35 fold enrichment (6-mer frequency, TF over GST control) with ELF5; 1.4 fold enrichment (6-mer frequency, TF over GST control) in the assay with ETV3; 1.33 fold enrichment (6-mer frequency, TF over GST control) in the assay with ETV6.
